Here are results for 7 sequences from the supplement of paper PMC6555819.

What all share (assay): PBM binding z-score (relative to random genomic background probes); higher = stronger binding; sequences stand for … in GC…GCGATTGACAGCGTAGAATGAAGG
Test [1] relates to FXR:RXRa (NR concentration 270 nM, RXRa partner concentration 90 nM). The essentials: (§1)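 Each nuclear receptor dimer, without ligand, was incubated for 1 h on custom Agilent 4×180K protein-binding microarrays. Binding was detected with antibodies against each partner (one per run), and scanned fluorescence was regression-normalized. The binding z-scores are referenced to random human genomic background probes.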

Test [2] concerns LXRa:RXRa (NR concentration 270 nM, RXRa partner concentration 90 nM). The essentials:
as §1

The test system of test [3] is LXRa homodimer (NR concentration 270 nM). A digest of the protocol:
as §1

Test [4] concerns LXRb:RXRa (NR concentration 270 nM, RXRa partner concentration 90 nM). The essentials: as §1
Test [5] concerns LXRb homodimer (NR concentration 270 nM). The essentials:
as §1

The test system of test [6] is PPARa:RXRa (NR concentration 270 nM, RXRa partner concentration 90 nM). The essentials:
as §1

Test [7] relates to PPARg:RXRa (NR concentration 180 nM, RXRa partner concentration 90 nM). The essentials: as §1
For test [8], the system named is PPARg:RXRa 270nM:90nM, anti-RXR (NR concentration 270 nM, RXRa partner concentration 90 nM). The essentials: as §1
For test [9], the system named is PPARg:RXRa 30nM:10nM, anti-RXR (NR concentration 30 nM, RXRa partner concentration 10 nM). A digest of the protocol:
as §1

Test [10] has as its system PPARg:RXRa 90nM:30nM, anti-RXR (NR concentration 90 nM, RXRa partner concentration 30 nM). The essentials:
as §1

For test [11], the system named is PPARg:RXRa DBDmut IVT, anti-RXR (DBD mutation: RXRa K156A/R161A, NR concentration 270 nM, RXRa partner concentration 90 nM). The essentials:
as §1

Test [12] relates to PPARg:RXRa IVT, anti-PPARg (NR concentration 270 nM, RXRa partner concentration 90 nM). A digest of the protocol: as §1
For test [13], the system named is PPARg DBDmut:RXRa IVT, anti-PPARg (DBD mutation: PPARg1 K132A/R137A, NR concentration 270 nM, RXRa partner concentration 90 nM). The essentials: as §1
Test [14] relates to PPARg DBDmut IVT, anti-PPARg (DBD mutation: PPARg1 K132A/R137A, NR concentration 270 nM). A digest of the protocol: as §1
Test [15] concerns PPARg homodimer (NR concentration 180 nM). A digest of the protocol:
as §1

For test [16], the system named is PXR:RXRa (NR concentration 270 nM, RXRa partner concentration 90 nM). The essentials: as §1
The subject of test [17] is PXR homodimer (NR concentration 270 nM). The essentials:
as §1

Test [18] deals with RARa:RXR (NR concentration 270 nM, RXRa partner concentration 90 nM). A digest of the protocol: as §1
Test [19] concerns RARa homodimer (NR concentration 270 nM). A digest of the protocol:
as §1

Test [20] has as its system RARb:RXRa (NR concentration 270 nM, RXRa partner concentration 90 nM). The essentials:
as §1

As to GCTAGTTGGTCAGTAAAACGTCACACACCGGTCG, the PBM binding z-score was -0.277 in test [1]; -0.464 in test [2]; -0.383 in [3]; -0.473 in test [4]; -0.195 in [5]; -0.343 in test [6]. The PBM binding z-score in test [7] is 0.524; in test [8], -0.186; in [9], -0.445; in test [10] it was -0.286; in [11], 0.256; in test [12] it was 0.168. Also, the PBM binding z-score was 0.0879 in [13]; -0.472 in test [14]; -0.368 in test [15]; -0.432 in [16]; -0.66 in [17]; -0.372 in test [18]. In addition, the PBM binding z-score in [19] was -0.12; in test [20], 0.305.
As for ACTATTAGTTGAAACGAGGGCAACCGATAGGTTG, the PBM binding z-score in test [1] was determined as 1.41; in test [2] it was 0.609; in test [3] it was 0.126; in test [4], 0.482; in [5] it was 0.184; in test [6], 1.14. Also, the PBM binding z-score worked out at 0.901 in [7]; 0.84 in test [8]; 0.292 in [9]; 0.528 in test [10]; 0.662 in [11]; 1.73 in [12]. Moreover, the PBM binding z-score in test [13] worked out at 1.09; in test [14] it was 0.692; in [15], 0.274; in test [16], 2.71; in test [17], 0.569; in test [18], 1.38. The PBM binding z-score in [19] came out at 0.873; in test [20], 1.27.
As for ACAGACATGTGATGAAGGTAACTCAGGCTATCAT, the PBM binding z-score in test [1] was 0.000592; in test [2], -0.0384; in [3], -0.258; in test [4], -0.35; in test [5] it was -0.283; in [6], -0.131. Further, the PBM binding z-score in test [7] was 0.611; in test [8], -0.0726; in [9], -0.0978; in [10], 0.0328; in test [11], -0.334; in test [12], 0.139. In addition, the PBM binding z-score in test [13] is 0.595; in test [14], 0.868; in test [15], -0.0569; in test [16] it was -0.448; in [17] it was -0.319; in [18] it was -0.161. The figures for the PBM binding z-score in test [19] and in [20] were -0.142 and -0.338, respectively.
On to GCGACTGGGGCATCAGCAGGTTACCACAACTTAA, for which the PBM binding z-score in test [1] is -0.0917; in test [2], -0.185; in test [3], -0.291; in test [4], 0.725; in [5], -0.793; in [6], 0.935. Further, the PBM binding z-score was 0.922 in [7]; 1.13 in test [8]; -0.162 in [9]; -0.0671 in test [10]; 3.58 in test [11]; 3.42 in test [12]. Besides, the PBM binding z-score in test [13] is -0.499; in test [14], -0.426; in [15], 0.249; in test [16], 0.125; in test [17] it was -0.569; in test [18], 0.565. Also, the results for the PBM binding z-score in [19] and in test [20] were -0.456 and 0.902, respectively.
In the case of CCTAGTTGGTCAGGAGGTCGCACACCGGATATGA, the PBM binding z-score is 1.17 in [1]; 0.794 in test [2]; 0.375 in [3]; 0.833 in [4]; 0.0283 in [5]; 1.59 in [6]. In addition, the PBM binding z-score is 1.06 in test [7]; 1.73 in test [8]; 0.24 in test [9]; 1.19 in test [10]; 0.576 in test [11]; 1.51 in test [12]. For the same sequence, the PBM binding z-score in test [13] was -0.0553; in test [14], -0.0724; in test [15], 1.86; in test [16], 1.24; in test [17] it was 0.681; in test [18], 1.59. For the same sequence, the results for the PBM binding z-score in test [19] and in [20] were 1.17 and 1.98, respectively.
As to TGTATGAGGTTATAAGATCAGGGAACGTTGCAAA, the PBM binding z-score in test [1] was 1.68; in test [2], 1.72; in test [3], 0.117; in [4], 1.22; in test [5], 0.92; in [6], 2.51. Also, the PBM binding z-score came to 1.04 in test [7]; 1.47 in [8]; 0.966 in test [9]; 1.2 in test [10]; 0.0132 in [11]; 0.98 in test [12]. Further, the PBM binding z-score in test [13] is 0.426; in [14] it was 0.745; in test [15], 0.994; in test [16] it was 1.1; in [17] it was -0.0169; in test [18], 1.62. For the same sequence, the PBM binding z-score in [19] amounted to 0.679; in test [20], 1.47.
With TCTTCTAGATCAACAGGAGGTTAAGAAAGATCGA, the PBM binding z-score in [1] is 0.645; in test [2], 1.25; in [3], 0.194; in test [4] it was 0.772; in test [5] it was 0.728; in test [6], 1.24. Besides, the PBM binding z-score in test [7] turned out to be 0.0258; in test [8] it was 1.94; in test [9], 3.46; in test [10] it was 2.67; in test [11], 1.93; in test [12] it was 1.19. In addition, the PBM binding z-score came out at 1.81 in test [13]; 1.8 in test [14]; 0.382 in test [15]; 0.755 in test [16]; 0.113 in test [17]; 1.32 in test [18]. Besides, the PBM binding z-score turned out to be 0.555 in [19] and 0.762 in test [20].
